According to PubChem BioAssay (NCATS):
Results filed as inconclusive are left out. A call without a number means that no potency is given here. Calls of active or inactive are those of the source. Calls come from the whole dose curve; as a rule, active = well fitted inhibition curve with a large enough effect; inconclusive = small, poorly fitted or top-dose-only effect; inactive = flat fitted curve, though single readings scatter.

Key:
[1] = molecular target: Calcium and integrin-binding protein 1 (Homo sapiens) (UniProt Q99828); assay: Primary qHTS for Identification of Calcium Integrin Binding Protein 1 (CIB1) Competitor (AID 1508620); conditions: CIB1-GST / FITC-alphaIIb peptide fluorescence polarization; series mostly up to 57.7 µM;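 note: GST tagged CIB1 binding a fluorescein labelled alphaIIb integrin peptide tracer; top concentration of the series differs between compounds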
How it was run: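 Fluorescence polarization competition: CIB1-GST (1 uM final) preincubated with compound 15 min at room temperature, then FITC-labeled alphaIIb peptide (100 nM final) added for another 15 min. Polarization read at Ex 480/Em 540.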

[2] = Primary qHTS for inhibitors of nuclear receptor binding SET domain protein 2 (NSD2) in an isogenic RCH-ACV NSD2 p.E1099K mutant (9B) (AID 1645876); conditions: RCH-ACV (leukaemia line) NSD2 E1099K (9B) viability, CellTiter-Glo, 72 h; series mostly up to 44.9 µM; note: nearly all actives have a fitted effect of over 70% in size

Calcium and integrin-binding protein 1 (Homo sapiens), sequence (Q99828 whole entry, looked up): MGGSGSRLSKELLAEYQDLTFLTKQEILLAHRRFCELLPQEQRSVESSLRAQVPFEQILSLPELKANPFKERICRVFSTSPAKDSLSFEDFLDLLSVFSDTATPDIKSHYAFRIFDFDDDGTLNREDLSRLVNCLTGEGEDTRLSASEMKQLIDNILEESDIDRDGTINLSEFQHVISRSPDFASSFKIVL

Row | Structure (SMILES) | Potency [1] | Potency [2]
1 | C[C@@H]1C[C@@H](O)[C@@]23CO[C@]2(CO)C[C@@H](O)CC3[C@@]12CC(c1ccoc1)OC2=O (some centres not stated) | inactive | inactive
2 | COC(=O)CCC1(C)C(C(C)(C)O)C(O)CC2(C)Oc3c(C)c4c(c(OC)c3CC21)C(=O)OC4 (configuration not stated) | inactive | inactive
3 | CC(C)(O)C1OC1C1=CC(=O)C2(C)OC2C1O (configuration not stated) | inactive | inactive
4 | C[C@H]1/C=C/C=C/C=C/C=C/C=C/[C@@H](O)[C@H](C(=O)O)[C@H](O)C[C@H](O)CCC[C@H](O)C[C@H](O)C[C@H](O)[C@@H](C)C(=O)O[C@@H]1C | inactive | inactive
5 | CC(=O)NC(C(=O)OC1CCC(C)(C)C2CC=C3C(=O)OCC3C12C)C(C)C (configuration not stated) | inactive | inactive
6 | C=C1CC/C=C(/CO)C(=O)C[C@@H]2[C@@H]1C[C@@]2(C)COC(C)=O | inactive | inactive
7 | C=C1C(=O)O[C@@H]2/C=C(\C)CC/C=C(\C(=O)O[C@@H]3O[C@H](CO)[C@@H](O)[C@H](O)[C@H]3O)CC[C@@H]12 | inactive | inactive
8 | CC(=O)OC(C)C(C)(O)C(=O)O[C@@H]1CC[C@]2(C)CC(=O)C(=C(C)C)C[C@H]2[C@]1(C)OC(C)=O (some centres not stated) | inactive | inactive
9 | CC1(C)C[C@H]2C=C(C=O)[C@]3(C(=O)O)C[C@]3(C)[C@H]2C1 | inactive | inactive
10 | C/C=C1\[C@H](O[C@@H]2O[C@H](CO)[C@@H](O)[C@H](O)[C@H]2O)OC=C(C(=O)OCCc2ccc(O)cc2)[C@H]1CC(=O)OCCc1ccc(O)cc1 | inactive | inactive
11 | CO[C@H]1c2cc(C(C)C)c(O)c(O)c2[C@@]23CCCC(C)(C)C2[C@@H]1OC3=O (some centres not stated) | inactive | inactive
